Broadly, the inhibition is the relative decrease from the control value, in per cent.

The whole screen tested about 110,000 compounds, of which about 730 (0.66%) were called active. No stated cut-off is given here; in the data, active means inhibition above about 50%; inconclusive means no clear call, values can overlap the other calls; inactive means below that. The entries come from a sample that favours actives as a whole.

The target in this assay is Tyrosine-protein phosphatase non-receptor type 7 (Homo sapiens) (UniProt P35236). The assay can be described thus: inhibitors of human HePTP phosphatase, primary screen, biochemical, absorbance, leukemia target (AID 521).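 Further: plate controls were vehicle for no effect and reference inhibitor for full effect.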 The note with it: recombinant HePTP phosphatase activity, OD absorbance; at 20 µM; active compounds read high.
Chain of Tyrosine-protein phosphatase non-receptor type 7 (Homo sapiens) (P35236 whole entry, looked up): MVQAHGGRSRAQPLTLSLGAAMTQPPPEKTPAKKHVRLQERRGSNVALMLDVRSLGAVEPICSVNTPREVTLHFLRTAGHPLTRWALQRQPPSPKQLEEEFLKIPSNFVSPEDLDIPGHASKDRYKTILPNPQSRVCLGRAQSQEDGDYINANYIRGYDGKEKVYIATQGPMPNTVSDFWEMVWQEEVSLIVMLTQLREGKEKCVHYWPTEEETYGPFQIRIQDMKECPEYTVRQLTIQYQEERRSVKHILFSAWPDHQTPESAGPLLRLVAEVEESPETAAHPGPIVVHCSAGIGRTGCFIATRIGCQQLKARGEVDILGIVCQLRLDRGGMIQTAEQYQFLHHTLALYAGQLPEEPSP
As to `C=CCN1C(=O)/C(=C\c2cccn2-c2cccc([N+](=O)[O-])c2)C(=O)NC1=S`, the inhibition is 98.9% (active).

In the case of `C=CCSc1nc2ccccc2c(=O)n1-c1ccccc1OC`, the inhibition was 11.5% (inactive).

With `CCOc1cc(C=C2C(=O)NC(=O)NC2=O)cc(Br)c1OCCOc1ccccc1C`, the inhibition was 3.9% (inactive).

In the case of `COc1cccc(CN2CCN(C(=O)COc3ccccc3)CC2)c1OC`, the inhibition is 3.3% (inactive).

In the case of `CCOP(=O)(OCC)C(=C(Cl)Cl)C(C(=O)OC)C(=O)OC`, the inhibition is 11.5% (inactive).

For the origin of these results see PubChem BioAssay AID521 (Sanford-Burnham Center for Chemical Genomics, 2006).
